Results on 20 compounds are retold here after PubChem BioAssay (NCATS).

Test [1] concerns the target Cytochrome P450 2C9 (Homo sapiens) (UniProt P11712). Briefly: qHTS Assay for Inhibitors and Substrates of Cytochrome P450 2C9 (AID 883). Further: nearly all actives have a fitted effect of over 60% in size. Further: potency means the concentration at half of the fitted maximal effect. The essentials:
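Human CYP2C9 (10nM) hydroxylated Luciferin-H (100uM, at its KM) to luciferin in 25mM KPO4. Compound was preincubated 10 min at 37C, then NADPH regeneration started a 60 min reaction at 37C. Luminescence was read after detection reagent, normalized to 57uM sulphaphenazole.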
(Quantitative high-throughput screening tests each substance at several concentrations.)

Test [2] concerns the target Cytochrome P450 3A4 (Homo sapiens) (UniProt P08684). Briefly: qHTS Assay for Inhibitors and Substrates of Cytochrome P450 3A4 (AID 884). Further: nearly all actives have a fitted effect of over 50% in size. Further: potency means the concentration at half of the fitted maximal effect. The essentials: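 Luminescent readout of luciferin produced by CYP3A4 (20 nM) dealkylation of Luciferin-PPXE, 25 uM (its KM). NADPH-driven reaction ran 60 min at RT after 10 min compound preincubation; data scaled to 57 uM ketoconazole as 100% inhibition.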

Test [3] addresses Cytochrome P450 2D6 (Homo sapiens) (UniProt P10635). Nature of the test: qHTS Assay for Inhibitors and Substrates of Cytochrome P450 2D6 (AID 891). Further: nearly all actives have a fitted effect of over 60% in size. Further: potency means the concentration at half of the fitted maximal effect. The gist of the method:
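Luminescent read-out of luciferin formed by 5 nM human CYP2D6 demethylating 30 uM Luciferin-ME EGE (Km level) over 60 min at room temperature after NADPH regeneration addition. Data normalized to full inhibition by 1.43 uM quinidine.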

Test [4] deals with Cytochrome P450 2C19 (Homo sapiens) (UniProt P33261). Briefly: qHTS Assay for Inhibitors and Substrates of Cytochrome P450 2C19 (AID 899). Further: nearly all actives have a fitted effect of over 60% in size. Further: potency means the concentration at half of the fitted maximal effect. The essentials: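 Human CYP2C19 (5nM) with Luciferin-H EGE at 10uM (its KM) in 50mM KPO4 was preincubated with compound for 10 min at 37C. NADPH regeneration started a 60 min 37C reaction. Luciferin was read by luminescence, normalized to 57uM ketoconazole.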
Cytochrome P450 2C19 (Homo sapiens), sequence (P33261 whole entry, looked up): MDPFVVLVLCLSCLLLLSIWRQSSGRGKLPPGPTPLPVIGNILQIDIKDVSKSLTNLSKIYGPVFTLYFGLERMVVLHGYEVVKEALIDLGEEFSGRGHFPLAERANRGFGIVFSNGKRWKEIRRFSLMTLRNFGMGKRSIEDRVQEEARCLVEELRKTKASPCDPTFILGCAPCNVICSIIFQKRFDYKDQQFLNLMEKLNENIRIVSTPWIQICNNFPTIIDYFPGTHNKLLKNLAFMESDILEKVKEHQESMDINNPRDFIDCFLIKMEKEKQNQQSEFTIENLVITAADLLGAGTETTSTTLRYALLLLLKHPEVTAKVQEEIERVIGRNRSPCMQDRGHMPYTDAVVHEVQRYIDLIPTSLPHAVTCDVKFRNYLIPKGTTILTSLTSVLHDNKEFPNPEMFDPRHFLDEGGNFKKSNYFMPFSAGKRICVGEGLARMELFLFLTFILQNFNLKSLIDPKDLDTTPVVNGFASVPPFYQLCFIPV

Test [5] has as its target Cytochrome P450 3A4 (Homo sapiens) (UniProt P08684). Briefly: qHTS Assay for Activators of Cytochrome P450 3A4 (AID 885). Further: nearly all actives have a fitted effect of over 65% in size. Further: potency means the concentration at half of the fitted maximal effect. The essentials:
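Activators are scored by enhanced luminescence from CYP3A4 conversion of luciferin-PPXE (25uM, equal to KM) to luciferin, after 60 min at RT with an NADPH-regenerating system.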

The target in test [6] is ATP-dependent 6-phosphofructokinase (Trypanosoma brucei brucei) (UniProt O15648). Briefly: qHTS Assay to Find Inhibitors of T. brucei phosphofructokinase: hit validation (AID 492961).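 Further: luminescence reports ADP formed as PFK phosphorylates fructose-6-phosphate with ATP.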 The essentials:
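PFK 1.25 nM, F6P 0.5 mM, ATP 0.1 mM, MgCl2 5 mM, 0.1 M TEA pH 8.0, Tween20 0.01%, BSA 0.1%; 45 min RT. ADP-Glo two-step detection, luminescence. qHTS titration; curve fitting with curve-class categorization.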

The test system of the next test is 7G8. Nature of the test: qHTS profiling for inhibitors of Plasmodium falciparum proliferation (AID 504749). Further: nearly all actives have a fitted effect of over 60% in size. Further: potency means the concentration at half of the fitted maximal effect. The following applies: P. falciparum in erythrocytes, SYBR Green DNA, 72 h; series mostly up to 12.8 µM. The essentials: (§1)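 Quantitative HTS: compounds pinned into medium, infected erythrocytes added (0.3% parasitemia, 2.5% hematocrit), 72 h culture at 37 C under 5% CO2. Saponin/Triton lysis with SYBR Green I, overnight RT, then fluorescence read.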

The test system of a further test is CP211. Described as above. The following applies: P. falciparum in erythrocytes, SYBR Green DNA, 72 h; series mostly up to 12.8 µM. The gist of the method:
as §1

Another test has as its system CP215. Described as above. The following applies: P. falciparum in erythrocytes, SYBR Green DNA, 72 h; series mostly up to 12.8 µM. The gist of the method: as §1
A further test relates to CP260. Described as above. The note with it: P. falciparum in erythrocytes, SYBR Green DNA, 72 h; series mostly up to 12.8 µM. The essentials: as §1
For a further test, the system named is CP266. The description is as above. The following applies: P. falciparum in erythrocytes, SYBR Green DNA, 72 h; series mostly up to 12.8 µM. The essentials: as §1
In a further test the test system is CP269. The test is described as above. The note with it: P. falciparum in erythrocytes, SYBR Green DNA, 72 h; series mostly up to 12.8 µM. The essentials:
as §1

For the next test, the system named is CP297. The description is as above. The note with it: P. falciparum in erythrocytes, SYBR Green DNA, 72 h; series mostly up to 12.8 µM. The gist of the method: as §1
In a further test the test system is CP315. The description is as above. The following applies: P. falciparum in erythrocytes, SYBR Green DNA, 72 h; series mostly up to 12.8 µM. The gist of the method:
as §1

In a further test the test system is CP335. The test is described as above. The note with it: P. falciparum in erythrocytes, SYBR Green DNA, 72 h; series mostly up to 12.8 µM. The essentials: as §1
In a further test the test system is DFO2036. The description is as above. The following applies: P. falciparum in erythrocytes, SYBR Green DNA, 72 h; series mostly up to 12.8 µM. The gist of the method: as §1
The subject of a further test is GB4. The test is described as above. The note with it: P. falciparum in erythrocytes, SYBR Green DNA, 72 h; series mostly up to 12.8 µM. The gist of the method:
as §1

The next test deals with P94_40. The test is described as above. The note with it: P. falciparum in erythrocytes, SYBR Green DNA, 72 h; series mostly up to 12.8 µM. The essentials: as §1
Another test deals with PC26. The description is as above. The following applies: P. falciparum in erythrocytes, SYBR Green DNA, 72 h; series mostly up to 12.8 µM. The essentials:
as §1

The test system of a further test is W2. Described as above. The following applies: P. falciparum in erythrocytes, SYBR Green DNA, 72 h; series mostly up to 12.8 µM. The essentials:
as §1

Results filed as inconclusive are left out. Active and inactive are the calls of the source. The call rests on the fitted dose curve; in most records, active means well fitted curve in the direction sought with a large enough effect; inconclusive means small, poorly fitted or top-dose-only effect, or another doubt; inactive means no such curve, though single readings can be large; an effect the other way counts as inactive or inconclusive.

Cytochrome P450 2D6 (Homo sapiens), sequence (P10635 whole entry, looked up): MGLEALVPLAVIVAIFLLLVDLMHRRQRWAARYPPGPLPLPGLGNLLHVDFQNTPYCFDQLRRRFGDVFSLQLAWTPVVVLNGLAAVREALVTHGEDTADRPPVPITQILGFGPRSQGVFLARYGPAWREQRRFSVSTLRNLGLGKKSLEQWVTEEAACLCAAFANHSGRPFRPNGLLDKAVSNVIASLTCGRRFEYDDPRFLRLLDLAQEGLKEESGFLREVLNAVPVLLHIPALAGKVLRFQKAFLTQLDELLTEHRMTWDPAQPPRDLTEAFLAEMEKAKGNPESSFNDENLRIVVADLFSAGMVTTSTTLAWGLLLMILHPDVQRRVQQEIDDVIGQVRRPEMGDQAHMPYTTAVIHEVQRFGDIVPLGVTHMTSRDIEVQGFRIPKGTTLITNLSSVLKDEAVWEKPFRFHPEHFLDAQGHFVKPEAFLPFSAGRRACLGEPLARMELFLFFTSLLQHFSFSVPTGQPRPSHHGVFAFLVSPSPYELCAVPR
Cytochrome P450 2C9 (Homo sapiens), sequence (P11712 whole entry, looked up): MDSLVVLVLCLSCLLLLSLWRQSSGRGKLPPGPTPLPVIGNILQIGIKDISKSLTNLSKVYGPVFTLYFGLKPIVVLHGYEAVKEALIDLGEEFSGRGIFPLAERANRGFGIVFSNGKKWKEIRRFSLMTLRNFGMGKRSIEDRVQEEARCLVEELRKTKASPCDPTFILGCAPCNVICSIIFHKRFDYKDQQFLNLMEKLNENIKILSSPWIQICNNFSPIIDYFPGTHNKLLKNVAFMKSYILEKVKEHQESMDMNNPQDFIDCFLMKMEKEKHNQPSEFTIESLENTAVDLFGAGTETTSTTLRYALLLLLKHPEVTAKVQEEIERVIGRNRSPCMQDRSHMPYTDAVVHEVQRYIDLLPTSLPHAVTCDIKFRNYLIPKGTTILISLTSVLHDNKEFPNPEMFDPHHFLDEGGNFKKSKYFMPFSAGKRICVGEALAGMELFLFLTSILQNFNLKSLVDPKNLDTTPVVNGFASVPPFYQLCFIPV
ATP-dependent 6-phosphofructokinase (Trypanosoma brucei brucei), sequence (O15648 whole entry, looked up): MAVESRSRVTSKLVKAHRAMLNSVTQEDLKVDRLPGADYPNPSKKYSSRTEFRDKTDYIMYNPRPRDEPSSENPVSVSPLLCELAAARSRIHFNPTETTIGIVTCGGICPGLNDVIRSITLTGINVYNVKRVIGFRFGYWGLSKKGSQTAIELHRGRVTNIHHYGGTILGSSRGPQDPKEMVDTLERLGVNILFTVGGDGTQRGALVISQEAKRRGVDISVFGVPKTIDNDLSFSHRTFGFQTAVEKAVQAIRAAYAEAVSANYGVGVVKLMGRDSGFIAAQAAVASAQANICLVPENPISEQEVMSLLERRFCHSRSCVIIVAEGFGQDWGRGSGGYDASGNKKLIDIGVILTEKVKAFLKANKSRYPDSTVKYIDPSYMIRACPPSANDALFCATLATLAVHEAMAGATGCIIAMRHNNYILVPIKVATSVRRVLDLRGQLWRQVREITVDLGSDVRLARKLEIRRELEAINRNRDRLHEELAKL
Cytochrome P450 3A4 (Homo sapiens), sequence (P08684 whole entry, looked up): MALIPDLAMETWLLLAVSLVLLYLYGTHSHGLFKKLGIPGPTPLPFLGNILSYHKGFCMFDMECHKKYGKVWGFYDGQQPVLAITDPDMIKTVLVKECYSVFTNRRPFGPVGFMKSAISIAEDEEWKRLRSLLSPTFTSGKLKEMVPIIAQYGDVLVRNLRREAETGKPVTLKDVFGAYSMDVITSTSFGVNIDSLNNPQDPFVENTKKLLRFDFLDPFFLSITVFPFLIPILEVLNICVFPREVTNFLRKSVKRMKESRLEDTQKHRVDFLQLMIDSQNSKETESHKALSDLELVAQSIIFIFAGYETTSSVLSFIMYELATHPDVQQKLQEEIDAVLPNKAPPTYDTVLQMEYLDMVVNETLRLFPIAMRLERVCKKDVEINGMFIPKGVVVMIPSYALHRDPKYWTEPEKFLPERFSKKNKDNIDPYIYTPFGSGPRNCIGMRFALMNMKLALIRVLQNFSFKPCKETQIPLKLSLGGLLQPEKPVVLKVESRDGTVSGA

On to `CC(=O)N[C@H](CS)C(=O)O`, for which the Potency entry in test [1], in [2], in [3] and in test [4] was “inactive” each time.

`CC(=O)CC(=O)[C@@]1(O)CC[C@@H]2[C@@H]3C=C(C)C4=CC(=O)CC[C@@H]4[C@H]3CC[C@]21C`: the Potency entry in test [2] is “inactive”. The Potency in test [5] is 2.51 µM (active); in [4] it was 5.01 µM (active).

`Cn1c(-c2ccc3c(c2)OCO3)cc(=O)c2ccccc21`: the Potency result in test [5] is “inactive”. Moreover, the Potency in test [3] was 1.58 µM (active).

On to `C#C[C@]1(O)CC[C@@H]2[C@H]3CCc4cc(OC)ccc4[C@@H]3CC[C@@]21C`, for which the Potency result in [5] is “inactive”.

For the compound `CN(C)c1ccc(-c2nccc(NCc3ccccc3)n2)cc1`, the Potency in test [2] was 7.94 µM (active); in test [3], 3.16 µM (active). In addition, the Potency result in test [5] is “inactive”.

Regarding `NS(=O)(=O)c1cc2c(cc1Cl)N[C@@H](C(Cl)Cl)NS2(=O)=O`, the compound was called inactive in test [6]. The Potency result in the test on 7G8, in the test with CP211, with CP215, in the test with CP260, in the test on CP266 and with CP269 was “inactive” each time. The Potency entry in the test on CP297, in the test with CP315, with CP335, in the test with DFO2036, in the test on GB4 and in the test on P94_40 was “inactive” in each case. The Potency entry in the test on PC26 was “inactive”.

`CC(=O)O[C@]1(C(C)=O)CC[C@@H]2[C@@H]3C=C(C)C4=CC(=O)CC[C@@]4(C)[C@H]3CC[C@]21C`: the Potency result (in test [2]; with CP211; with CP215; in the test on CP260; with CP266; in the test on CP269) was “inactive” each time. Besides, the Potency result in the test on CP297, with CP315, in the test on CP335, in the test on DFO2036, in the test with GB4 and in the test on P94_40 was “inactive” in each case. The Potency entry with W2 is “inactive”.

On to `CCC[C@H]1C[C@H](C(=O)N[C@H]([C@@H]2O[C@H](SC)[C@@H](O)[C@H](O)[C@@H]2O)[C@H](C)O)N(C)C1`, for which the Potency result in test [1] was “inactive”.

Regarding `COc1ccc2c3c([nH]c2c1)[C@@H]1C[C@@H]2[C@@H](C[C@H](O)[C@H](OC)[C@H]2C(=O)O)CN1CC3`, the Potency entry in test [1] was “inactive”.

Consider `CC(=O)[C@@H]1CC[C@@H]2[C@@H]3C[C@H](C)C4=CC(=O)CC[C@@]4(C)[C@H]3[C@H](O)C[C@]21C`, for which the Potency in test [1] is 0.398 µM (active). The Potency result (in test [5]; in the test with CP211; in the test on CP215; with CP260; in the test on CP266; in the test with CP269) was “inactive” in each case. Further, the Potency entry in the test with CP315, with CP335, in the test with GB4 and in the test with PC26 was “inactive” each time. Further, the compound was called inactive in [6].

For the compound `C#C[C@@]1(O)CC[C@@H]2[C@@H]3CCC4=CC(=O)CC[C@@H]4[C@H]3CC[C@]21C`, in test [4], the Potency was 5.01 µM (active).

Consider `C=CC1=C(C(=O)O)N2C(=O)[C@@H](NC(=O)/C(=N\OCC(=O)O)c3csc(N)n3)[C@@H]2SC1`, for which the Potency result in the test on 7G8, in the test with CP211, in the test on CP215, in the test with CP260, in the test on CP266 and in the test on CP269 was “inactive” in each case. Further, the Potency entry in the test with CP297, in the test on CP315, with CP335, in the test with DFO2036, in the test on GB4 and in the test on P94_40 was “inactive” each time. In addition, the Potency result in the test on PC26 and with W2 was “inactive” each time.

For `Cc1ccc(S(=O)(=O)NC(=O)NN2C[C@H]3CCC[C@@H]3C2)cc1`, in [6], the call was inactive. Moreover, the Potency entry in the test on 7G8, with CP211, in the test with CP215, with CP260, in the test with CP266 and with CP269 was “inactive” throughout. Also, the Potency result in the test with CP297, in the test on CP315, in the test on CP335, in the test on GB4, with P94_40 and with PC26 was “inactive” throughout. The Potency entry with W2 was “inactive”.

As to `CC1(C)O[C@H]2C[C@@H]3[C@H]4CCC5=CC(=O)CC[C@@]5(C)[C@]4(F)[C@@H](O)C[C@@]3(C)[C@@]2(C(=O)CCl)O1`, in [6], the compound was called inactive. Further, the Potency with 7G8 is 1.58 µM (active); in the test on CP260, 3.16 µM (active); in the test on GB4, 5.73 µM (active); in the test with P94_40, 3.16 µM (active); in the test on PC26, 6.42 µM (active); in the test on W2, 4.55 µM (active). In addition, the Potency entry in the test on CP266 is “inactive”.

Regarding `C[C@H]1CC[C@]2(OC1)O[C@@H]1C[C@@H]3[C@@H]4CC[C@H]5C[C@@H](O)CC[C@]5(C)[C@@H]4CC(=O)[C@@]3(C)[C@H]1[C@@H]2C`, the call in test [6] was inactive. Moreover, the Potency result with 7G8, with CP211, in the test on CP215, in the test with CP260, in the test on CP266 and with CP269 was “inactive” in each case. The Potency result in the test on CP297, with CP315, in the test on CP335, in the test with GB4, in the test on P94_40 and in the test with PC26 was “inactive” each time. Besides, the Potency result with W2 is “inactive”.

With `C[C@@]12C=CC(=O)C=C1CC[C@@H]1[C@@H]2[C@H](O)C[C@]2(C)[C@@H]1CC[C@]2(O)C(=O)CO`, the Potency result in test [4] was “inactive”.

For the compound `CCOC(=O)C1=C(C)NC(C)=C(C(=O)OC)[C@@H]1c1cccc([N+](=O)[O-])c1`, the Potency was 0.316 µM (active) in test [1] and 0.126 µM (active) in [4]. Besides, the Potency result in test [5] is “inactive”.

As for `CCCC[C@H](CC)CN1CN(C[C@@H](CC)CCCC)CC(C)(N)C1`, the figures for the Potency (in [3]; with CP260) were 1.26 µM (active) and 3.55 µM (active), respectively. The result in test [6] was inactive. Also, the Potency result in the test on CP211, with CP215, in the test on CP266, in the test on CP269, in the test on CP297 and with CP315 was “inactive” each time. The Potency result with CP335, with DFO2036, in the test on GB4, with P94_40 and in the test with PC26 was “inactive” throughout.

Take `CC(C)NC[C@H]1CCc2cc(CO)c([N+](=O)[O-])cc2N1`: the result in [6] was inactive. In addition, the Potency result in the test with 7G8, with CP215, in the test on CP260, in the test on CP266, with CP269 and in the test on CP297 was “inactive” in each case. Further, the Potency entry in the test on CP315, in the test on CP335, with DFO2036, in the test with GB4, in the test on P94_40 and with PC26 was “inactive” each time. Besides, the Potency entry with W2 is “inactive”.

With `C[C@@H]1Cc2ccccc2N1NC(=O)c1ccc(Cl)c(S(N)=O)c1` (stereo partly specified), the compound was classed as inactive in [6]. Also, the Potency result with CP211, with CP215, in the test on CP260, with CP266, in the test with CP269 and with CP297 was “inactive” in each case. The Potency result in the test with CP315, with CP335, with DFO2036, in the test with GB4, in the test on P94_40 and in the test with PC26 was “inactive” each time. Further, the Potency result in the test on W2 was “inactive”.
